From PubChem BioAssay
HCV inh: blocks hepatitis C virus; Huh7.5.1 HCVcc-Cre infection, luciferase reporter, 44 h; Potency, µM (titrated, usually from 41.8 µM), actives largely listed as inhibitors; 340,000 tested, 3.4% active
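After 44 h co-culture of compound, cells and HCVcc-Cre (~0.5 moi), substrate is added for 15 min at room temperature and luciferase measured over 15 sec. Cells were seeded at 1,000/well and pre-cultured 4 h.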
HCMV inh: inhibitors of human cytomegalovirus; HFF cells, HCMV-luciferase reporter, 72 h; stronger effect = lower value; activity change, negative = inhibition, % at 57.5 µM; 410,000 tested, 4.5% active; in the data active = activity change below about -60%; inconclusive = no clear call, values can overlap the other calls; inactive = above about -39%
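Luciferase read-out from HCMV-luciferase-infected HFFs (MOI 1 PFU/cell) 72 h post infection at 37C; compounds added after 16 h cell attachment; activity normalized between buffer-only basal and Salinomycin (10uM) inhibitor controls.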
Pf growth 96h: inhibits malaria parasite growth, 96 h. Potency, µM (series often up to 28.7 µM), hits mostly inhibitors. AID 504834. P. falciparum luciferase reporter growth, 96 h. 320,000 tested, 6.9% active
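Compounds incubated with erythrocytes infected by luciferase-expressing P. falciparum (2% hematocrit, 0.05% parasitemia final) for 96 hours, 37 C in 5% CO2. Growth inhibition scored as decreased luciferase luminescence.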
Pf growth 48h: P. falciparum growth inhibition at 48 hours (one generation) | P. falciparum luciferase growth in erythrocytes, 48 h | Potency, µM (top dose mostly 28.7 µM), most hits filed as inhibitors | 310,000 tested, 5.9% active | AID 504832
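Cell-based growth assay: transgenic P. falciparum expressing firefly luciferase, cultured in red cells within RPMI 1640 containing 0.5% w/v Albumax, 24 mM bicarbonate and gentamycin. A drop in luciferase activity indicates inhibition.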
Large screens that a line does not name were inactive. A selection: hits, their analogues and other compounds. The true share with any hit is near 13%. Unless noted, calls come from the whole dose curve; as a rule, active = well fitted inhibition curve with a large enough effect; inconclusive = small, poorly fitted or top-dose-only effect, or another doubt; inactive = no such curve, though single readings can be large or run the other way.

COc1cc2c(cc1OC)CN(C(=O)CCNS(=O)(=O)c1ccc(Br)cc1)CC2	Pf growth 96h inconclusive, Pf growth 48h 9.3µM
C=CCNc1ncnc2c1[nH]c1ccc(Cl)cc12	HCV inh inconclusive, HCMV inh -97, Pf growth 48h inconclusive (no result: Pf growth 96h)
CCc1ccc(NC(=S)NC2CC3CCCC(C2)N3Cc2ccccc2)cc1 (stereo not drawn)	HCV inh 10µM, HCMV inh inconclusive, Pf growth 96h inconclusive, Pf growth 48h 6.6µM
COc1ccc(C(CCN(Cc2ccc(OC)c(OC)c2)C(C)=O)c2ccccc2)cc1 (stereo not drawn)	Pf growth 96h inconclusive, Pf growth 48h inconclusive
CCCCc1cc(=O)oc2cc(C)cc(OCC(=O)Nc3cccnc3)c12	HCV inh inconclusive, Pf growth 96h 0.52µM, Pf growth 48h 0.47µM
CN1CCN(c2ccc(Cl)cc2NC(=O)C2COc3ccccc3O2)CC1 (stereo not drawn)	Pf growth 96h 2.3µM, Pf growth 48h 8.3µM
Cc1noc(C)c1NC(=O)N(C)C[C@@H]1OCc2cn(nn2)CCCC(=O)N([C@@H](C)CO)C[C@H]1C	none (no result: HCV inh, Pf growth 96h, Pf growth 48h)
NC(=O)CSc1nc2c(c(=O)n1-c1ccccc1)C1(CCCCC1)Cc1ccccc1-2	HCMV inh -93, Pf growth 96h 12µM
O=C(Nc1ccc2ccccc2c1)c1nn(C23CC4CC(CC(C4)C2)C3)cc1Br	Pf growth 96h inconclusive, Pf growth 48h inconclusive
COc1cc(OC)cc(C(=O)NC(=S)Nc2cc3oc4ccccc4c3cc2OC)c1	HCV inh 1.8µM
COc1ccc2c(c1OC)C(=O)O[C@@H]2[C@H]1c2cc3c(cc2CCN1C)OCO3	Pf growth 48h inconclusive
CCc1cccc(NC(=O)C2CCN(S(=O)(=O)c3ccc4c(c3)CC(C)N4C(C)=O)CC2)c1 (stereo not drawn)	HCV inh inconclusive, HCMV inh -85, Pf growth 48h inconclusive
O=C(NCCS(=O)(=O)N1CCN(c2ccc(F)cc2)CC1)c1cccc(C(F)(F)F)c1	none (no result: HCV inh, Pf growth 96h, Pf growth 48h)
CCNC(C)Cc1cccc(C(F)(F)F)c1 (stereo not drawn)	Pf growth 96h 13µM (no result: HCV inh, HCMV inh)
COc1ccc(CCNC(=O)Cn2cccc2C(=O)c2ccccc2C)cc1OC	HCV inh inconclusive, Pf growth 96h 9.3µM
CC(=O)N1c2ccc(S(=O)(=O)N3CCC(C(=O)NC4CCCCC4)CC3)cc2CC1C (stereo not drawn)	Pf growth 96h inconclusive, Pf growth 48h inconclusive
Cc1cc(C)c(S(=O)(=O)N2CCN(C(=O)CN3C(=O)NC4(CCCC4)C3=O)CC2)c(C)c1	HCMV inh -68
O=C(CSc1ncc(S(=O)(=O)c2ccc(Cl)cc2)c(=O)[nH]1)Nc1ccc2c(c1)OCCO2	none (no result: HCV inh, Pf growth 96h, Pf growth 48h)
C#CCOCCOCCOCCNc1nc(N2CCN(C(=O)CCCCCCCCCCNC(=O)[C@H]([C@@H](C)CC)n3cc(CCCCN=C(N)N)nn3)CC2)nc(N2CCN(C(=O)CCCCCCCCCCNC(=O)[C@H](CCCN=C(N)N)n3cc(C[C@@H](C)CC)nn3)CC2)n1	HCV inh inconclusive, Pf growth 96h 5.2µM, Pf growth 48h 4.7µM (no result: HCMV inh)
CN(C)S(=O)(=O)c1ccc2c(c1)N(CC(=O)Nc1ccc(OC(F)(F)F)cc1)C(=O)CS2	none (no result: HCV inh, Pf growth 96h, Pf growth 48h)
Cn1nc(C(F)(F)F)c(/C=N/OC(=O)c2ccccc2Cl)c1SCc1ccccc1Cl	HCV inh inconclusive, HCMV inh inconclusive, Pf growth 96h inconclusive, Pf growth 48h 13µM
Cc1ccc(C)c(CN2CCCN(CC(=O)Nc3ccc(C)c(C)c3)S2(=O)=O)c1	none (no result: HCV inh, Pf growth 96h, Pf growth 48h)
C#Cc1ccc(CN2CCC(C(=O)Nc3ccc(Oc4ccccc4)nc3)CC2)cc1	HCV inh 4.5µM, HCMV inh active, Pf growth 96h 2.3µM, Pf growth 48h inconclusive
COC(=O)c1ccccc1OCC(=O)N1CCN(c2ccc(F)cc2)CC1	HCV inh inconclusive
O=C(NCc1ccc(N2CCCC2=O)cc1)c1cnccn1	Pf growth 96h inconclusive (no result: Pf growth 48h)
CCOC(=O)c1cccnc1SCC(=O)N(CC)c1cccc(C)c1	HCV inh inconclusive, HCMV inh inconclusive, Pf growth 96h 12µM (no result: Pf growth 48h)
Cc1ccnc(NCc2cc(Cl)ccc2O)c1	none (no result: HCV inh, Pf growth 96h, Pf growth 48h)
COc1ccc(CNCCC(c2ccc(F)cc2)c2ccc(OC(C)C)cc2)cc1OC (stereo not drawn)	HCV inh inconclusive, HCMV inh -97, Pf growth 96h 12µM, Pf growth 48h 13µM
O=C1CCN(C(=O)c2ccccc2)c2ccccc21	none (no result: HCV inh, Pf growth 96h, Pf growth 48h)
COc1cccc(NC(=O)CSC2=Nc3ccccc3C3=NC(CC(=O)NCCc4ccccc4)C(=O)N23)c1 (stereo not drawn)	none (no result: HCV inh, Pf growth 96h, Pf growth 48h)
COc1ccc(N2CCN(C(c3ccc(F)cc3)c3sc4nc(-c5ccco5)nn4c3O)CC2)cc1 (stereo not drawn)	none (no result: HCV inh, Pf growth 96h, Pf growth 48h)
Cn1c(-c2ccccc2)cnc1NCc1cc(Cl)ccc1O	Pf growth 48h 12µM
Cc1ccc2[nH]c(=O)c(C3C(C#N)=C(N)Oc4c3ccc3cccnc43)cc2c1 (stereo not drawn)	HCV inh 10µM, HCMV inh -92, Pf growth 48h inconclusive (no result: Pf growth 96h)
O=C(/C(=C\c1ccccc1)c1nc2ccccc2[nH]1)c1ccc(Cl)cc1	HCV inh inconclusive, HCMV inh -87.2, Pf growth 96h inconclusive, Pf growth 48h inconclusive
CC(C)(C)C(=O)OCc1cc(=O)n2nc(C3CC3)sc2n1	none (no result: HCV inh, Pf growth 96h, Pf growth 48h)
COc1ccc(-n2c(=O)n(Cc3ccccc3)c(=O)c3[nH]cnc32)cc1	Pf growth 96h inconclusive
COc1cc2c(cc1OC)[C@@H]1Cc3cc4c(cc3[C@H](C2)N1C)OCO4	Pf growth 96h inconclusive
COc1ccc(CCNC(=O)Cn2cccc2C(=O)c2ccccc2)cc1OC	none
CCOc1ccc(CNS(=O)(=O)c2cc3c(cc2C)NC(=O)CO3)cc1OC	none (no result: HCV inh, Pf growth 96h, Pf growth 48h)
COc1ccc(S(=O)(=O)NCc2nc3nc(C)cc(C)n3n2)cc1OC	Pf growth 96h 5.2µM
CCC(=O)N1CCc2cc(Br)cc(S(=O)(=O)N3CCCC(C(=O)NCc4ccccc4)C3)c21 (stereo not drawn)	none (no result: HCV inh, Pf growth 96h, Pf growth 48h)
CCCCCn1c(N)c(C(=O)NCc2cccs2)c2nc3ccccc3nc21	Pf growth 96h inconclusive
Cc1cc2nc(-c3ccc(SCC(=O)Nc4nccs4)nc3)[nH]c2cc1C	HCMV inh inconclusive, Pf growth 96h inconclusive
Nc1ncc(-c2ccccc2)c(-c2ccc(O)cc2O)n1	HCV inh inconclusive, HCMV inh -61.4 (no result: Pf growth 48h)
Clc1cccc(C2=NC(c3cccs3)=Nc3ccc(Br)cc3N2)c1	none (no result: HCV inh, Pf growth 96h, Pf growth 48h)
O=C(O)c1cccc([N+](=O)[O-])c1C(=O)Nc1cccc2ccccc12	none
CCOC(=O)c1cccc(NC(=O)C(C)n2nc(C)c3c(C)n(-c4ccccc4)nc3c2=O)c1 (stereo not drawn)	none (no result: HCV inh, Pf growth 96h, Pf growth 48h)
CC(=O)CSc1ccc(-c2nc3cc(C)c(C)cc3[nH]2)cn1	HCV inh inconclusive, HCMV inh -100
C=CCNc1ncnc2ccccc12	none
Cc1ccc2nc(N(Cc3cccnc3)C(=O)COc3ccccc3)sc2c1	none (no result: HCV inh, Pf growth 96h, Pf growth 48h)
CCOc1ccc(N(CC(=O)Nc2cccc(N(C)S(C)(=O)=O)c2)S(=O)(=O)c2ccccc2)cc1	HCV inh inconclusive, HCMV inh -64, Pf growth 96h inconclusive, Pf growth 48h inconclusive
COc1ccccc1NC(=O)Cn1c(=O)n(CC(=O)NCc2ccccc2Cl)c(=O)c2sccc21	none (no result: HCV inh, Pf growth 96h, Pf growth 48h)
COc1ccc(-c2ccc(=O)n(CC(=O)NCCc3ccccc3)n2)cc1	none (no result: HCV inh, Pf growth 96h, Pf growth 48h)
COc1ccccc1-c1nc2c(c(SCc3cc(C)ccc3C)n1)Cc1c(CO)cnc(C)c1O2	none (no result: HCV inh, Pf growth 96h, Pf growth 48h)
NC(N)=N/N=C/c1ccc(OCc2ccccc2)cc1	HCV inh inconclusive, HCMV inh -96, Pf growth 96h 1.5µM, Pf growth 48h 1.5µM
CCn1c(NCc2cc(Cl)ccc2O)nc2ccccc21	HCV inh 32µM, Pf growth 96h 5.2µM, Pf growth 48h 7.4µM
